Experiments:
Test in all cases: PBM binding z-score (relative to random genomic background probes); higher = stronger binding; sequences stand for … in GC…GCGATTGACAGCGTAGAATGAAGG
[1] = system: FXR:RXRa (NR concentration 270 nM, RXRa partner concentration 90 nM)
Outline: (§1)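 Ligand-free nuclear receptor dimers were applied to custom Agilent 4×180K protein-binding microarrays whose double-stranded probes carried direct-repeat seeds, single-nucleotide variants, half-site ablations and random human genomic background sequences in 34-nt variable regions. Incubation lasted 1 h. Binding z-scores were computed against the random background probes from regression-normalized fluorescence.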

[2] = system: LXRa:RXRa (NR concentration 270 nM, RXRa partner concentration 90 nM)
Outline: as §1

[3] = system: LXRa homodimer (NR concentration 270 nM)
Outline: as §1

[4] = system: LXRb:RXRa (NR concentration 270 nM, RXRa partner concentration 90 nM)
Outline: as §1

[5] = system: LXRb homodimer (NR concentration 270 nM)
Outline: as §1

[6] = system: PPARa:RXRa (NR concentration 270 nM, RXRa partner concentration 90 nM)
Outline: as §1

[7] = system: PPARg:RXRa (NR concentration 180 nM, RXRa partner concentration 90 nM)
Outline: as §1

[8] = system: PPARg:RXRa 270nM:90nM, anti-RXR (NR concentration 270 nM, RXRa partner concentration 90 nM)
Outline: as §1

[9] = system: PPARg:RXRa 30nM:10nM, anti-RXR (NR concentration 30 nM, RXRa partner concentration 10 nM)
Outline: as §1

[10] = system: PPARg:RXRa 90nM:30nM, anti-RXR (NR concentration 90 nM, RXRa partner concentration 30 nM)
Outline: as §1

[11] = system: PPARg:RXRa DBDmut IVT, anti-RXR (DBD mutation: RXRa K156A/R161A, NR concentration 270 nM, RXRa partner concentration 90 nM)
Outline: as §1

[12] = system: PPARg:RXRa IVT, anti-PPARg (NR concentration 270 nM, RXRa partner concentration 90 nM)
Outline: as §1

[13] = system: PPARg DBDmut:RXRa IVT, anti-PPARg (DBD mutation: PPARg1 K132A/R137A, NR concentration 270 nM, RXRa partner concentration 90 nM)
Outline: as §1

[14] = system: PPARg DBDmut IVT, anti-PPARg (DBD mutation: PPARg1 K132A/R137A, NR concentration 270 nM)
Outline: as §1

[15] = system: PPARg homodimer (NR concentration 180 nM)
Outline: as §1

[16] = system: PXR:RXRa (NR concentration 270 nM, RXRa partner concentration 90 nM)
Outline: as §1

[17] = system: PXR homodimer (NR concentration 270 nM)
Outline: as §1

[18] = system: RARa:RXR (NR concentration 270 nM, RXRa partner concentration 90 nM)
Outline: as §1

[19] = system: RARa homodimer (NR concentration 270 nM)
Outline: as §1

[20] = system: RARb:RXRa (NR concentration 270 nM, RXRa partner concentration 90 nM)
Outline: as §1

Sequence	PBM binding z-score [1]	PBM binding z-score [2]	PBM binding z-score [3]	PBM binding z-score [4]	PBM binding z-score [5]	PBM binding z-score [6]	PBM binding z-score [7]	PBM binding z-score [8]	PBM binding z-score [9]	PBM binding z-score [10]	PBM binding z-score [11]	PBM binding z-score [12]	PBM binding z-score [13]	PBM binding z-score [14]	PBM binding z-score [15]	PBM binding z-score [16]	PBM binding z-score [17]	PBM binding z-score [18]	PBM binding z-score [19]	PBM binding z-score [20]
TAGCCTAGGTCATGGGCCATTATACCACGCGAAC	4.64	3.37	0.43	2.95	0.468	4.24	4.34	4.26	1.44	2.97	1.69	3.57	0.221	-0.316	1.41	1.81	-0.0788	2.65	-0.113	3.98
CCGACTGGGGCAAAGGTGACCATACTCAGTACGA	0.275	0.171	-0.478	0.634	-1.65	4.77	10.3	8.5	8.35	9.3	5.54	5.24	0.207	-0.959	1.34	0.701	-0.655	1.65	-0.317	1.62
ATCGAACGGTCGAAGGTGAGTATACCCACCCGAA	-0.145	-0.0927	-0.458	-0.384	-0.206	0.517	1.03	1.22	0.0354	0.698	-0.97	0.443	0.226	-0.543	-0.177	-0.254	-0.523	0.0689	-0.549	1.05
GATACAGGGTCAGCTAGAGGCCAGATTATGGAAA	4.25	2.85	-0.166	2.68	-0.373	4.42	3.59	3.18	0.899	1.88	0.866	2.23	0.547	-0.0092	1.91	3.24	-0.0885	4.03	0.518	4.12
CATAGCAGGCCAGGGTCACTCAAGCATTTCGCTT	2.42	1.71	-0.165	2.2	0.0433	3.42	1.88	2.27	0.29	1.54	1.4	2.14	-0.201	-0.525	1.38	2.93	-0.247	3.63	-0.0529	2.79
TCATATAGGTAAAAGCTGAAAGTCGGTGTGGTAA	0.59	0.549	-0.108	0.664	-0.24	1.41	0.589	2.74	3.52	3.25	4.01	2.14	1.19	0.683	0.11	0.239	-0.198	0.257	0.519	0.0291
AGAATGAGGTTATTCAGATCAGGGAATTGCGGTC	2.47	1.98	0.596	1.51	0.0526	3.31	1.58	1.96	0.851	1.27	3.18	2.64	0.879	0.0193	0.501	1.8	0.717	1.98	0.495	1.68
ATATGTAAGTTAAGGGTCATTCAGGTTGGTTCGC	4.42	4.64	3.27	4.11	1.56	5.03	6.82	7.16	6.71	7.81	1.13	3.7	1.79	1.39	4.41	5.17	2.93	4.86	1.97	3.42
TTATATAGGTAATACAGGTGAAAGTCGGCATCTA	0.622	1.12	0.509	0.772	0.539	2.7	3.5	3.07	2.07	2.5	6.01	5.97	1.64	2.72	1.34	0.367	0.343	0.639	1.4	0.616

Reference: the supplement of paper PMC6555819
